Test results from the supplement of paper PMC12636033.
± gives the standard deviation of the averaged measurements. The full ranking holds about 33,000 sequences; the median of “E-score (rank enrichment, -0.5 to 0.5)” is about -0.0043, and the highest 2% start at about 0.24. For the sample, the highest values were picked, then their nearest neighbours and some sequences at random.

Each sequence was assayed on 2Sp-muMax20 (muMax20 with two 2,6-bis(methyl)pyridine Cys staples) (assay: PBM 8-mer E-score (E-score (rank enrichment, -0.5 to 0.5)); higher = stronger preferential binding).
Experimental: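 Protein binding microarray (universal PBM chip covering all 10-mers in fixed probe flanks) with chemically synthesized human Max(13-93) bHLH-LZ analogs (not full-length Max) bearing noncanonical residues (hArg, Tha, Aib, Nle at 65) and aromatic Cys staples. Read-out per 8-mer (and its reverse complement): E-score (rank-based enrichment, -0.5 to 0.5) and Z-score of median probe intensity.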

Sequence	PBM 8-mer E-score
ATCCAGTC	-0.0864 ± 0.015
GCGTGGTA	0.237 ± 0.045
AAAGCTAT	0.0921 ± 0.032
AACTTTAA	0.0575 ± 0.063
AACTGTAT	0.104 ± 0.043
AGTAATAA	0.0744 ± 0.038
CCCCATAA	0.254 ± 0.037
TATTATAA	0.244 ± 0.079
AATAAAAC	0.223 ± 0.072
AGAACGGC	0.0294 ± 0.038
CGAGGAAC	-0.084 ± 0.029
AATATTTC	0.0962 ± 0.04
TCATCTAA	0.00256 ± 0.03
AATTCTTC	0.0644 ± 0.062
CTCCCCTA	0.106 ± 0.087
ATCGGCCG	-0.187 ± 0.13
AACTACAC	0.257 ± 0.011
AACACACG	0.0266 ± 0.031
CCCTCCCA	0.353 ± 0.04
AAATGTAT	0.0866 ± 0.053
CATATATC	0.232 ± 0.0054
AGGTATCA	0.238 ± 0.043
CACCTGAC	0.0247 ± 0.0091
ACTAAGCT	-0.0864 ± 0.087
ATTTTGTA	0.239 ± 0.12

Sequence	PBM 8-mer E-score
ATACGTAA	0.119 ± 0.077
CTGATACA	-0.0277 ± 0.11
CAATAGAA	0.0449 ± 0.032
CATAAATA	0.33 ± 0.059
AGCGTGAC	0.0983 ± 0.058
CTAAGCTA	-0.0343 ± 0.0085
CTACCCTC	0.0414 ± 0.062
GCCCACCC	0.417 ± 0.02
AAACTGGC	-0.0533 ± 0.0029
AATTTTCA	0.146 ± 0.05
CAAGCGCA	0.245 ± 0.058
CCACATGA	0.241 ± 0.053
GCATGTAC	0.2075 ± 0.0014
CCTTATGC	0.0835 ± 0.078
CCCAATTA	0.203 ± 0.057
ACCAGCGA	-0.0875 ± 0.13
AATCACGT	0.254 ± 0.024
GAGTTATA	0.104 ± 0.048
ACGCATGC	0.277 ± 0.06
AACCCTTC	0.0889 ± 0.037
ACTTTCCC	-0.0248 ± 0.091
AATCAGCC	0.0385 ± 0.041
ATCCCCAA	0.274 ± 0.036
CTGCATTC	-0.000675 ± 0.052
GTAGTTGA	0.116 ± 0.0092

Sequence	PBM 8-mer E-score
CCCGTCCA	-0.241 ± 0.017
GCAACGTA	-0.119 ± 0.038
CGTAGTTC	-0.126 ± 0.036
ATGCGCAC	0.195 ± 0.071
AGCACATC	0.0563 ± 0.062
ATATTAAA	0.2641 ± 0.001
AGTATCTA	0.3 ± 0.034
ACCAATCA	-0.0682 ± 0.088
CACACGTA	0.0876 ± 0.11
AGGAGGCG	0.0177 ± 0.059
ACACGCGT	0.272 ± 0.021
ATTGAAGG	-0.0238 ± 0.14
CGAAGGAA	-0.209 ± 0.023
CACACTAA	0.172 ± 0.041
GTTAAATA	0.296 ± 0.026
CGAGGAAG	-0.0173 ± 0.064
GGACGCAA	0.0641 ± 0.04
ACCTCGGA	-0.233 ± 0.0065
CATGTATA	0.165 ± 0.0069
ACCTCGTC	-0.0184 ± 0.011
GGGTGCAC	-0.0471 ± 0.01
CATAACTA	0.0886 ± 0.054
CCATATGC	0.134 ± 0.054
AAGCTTAC	0.084 ± 0.0037
ATAATGTA	0.261 ± 0.054

Sequence	PBM 8-mer E-score
GGGATCGA	0.0419 ± 0.04
CGAAACGA	-0.0544 ± 0.031
ATGGGGCG	0.25 ± 0.0057
ATGTTTGA	0.176 ± 0.031
AATTCCGA	-0.0265 ± 0.07
AAATACGC	0.236 ± 0.058
AGCATGAA	0.174 ± 0.04
CGGAGTTA	-0.187 ± 0.057
ACAAAGCT	0.00391 ± 0.011
AATACAAG	0.245 ± 0.086
GTCCTTGA	-0.198 ± 0.017
ATCACCAT	0.103 ± 0.052
CTCAGGTC	-0.298 ± 0.018
AAACCCCA	0.293 ± 0.022
TGAATCAA	0.1418 ± 0.00071
GAAAGTAA	0.0437 ± 0.0096
ATCCTCGG	-0.136 ± 0.022
GAGACAAC	0.00299 ± 0.013
ATGATACG	0.271 ± 0.071
CTGATTCA	-0.006 ± 0.016
AAGGTTTA	-0.18 ± 0.048
ACCACGTC	-0.0398 ± 0.011
CGCCCACA	0.216 ± 0.018
ATGGAGGG	0.168 ± 0.038
AACGTTGG	-0.0574 ± 0.07

Sequence	PBM 8-mer E-score
GGCCCATA	-0.0969 ± 0.099
ATTGTCTC	-0.126 ± 0.07
ATCAATCG	0.16 ± 0.038
ATGACTTA	0.0917 ± 0.049
AATGGATG	-0.124 ± 0.015
CCTATCCC	0.0952 ± 0.097
CTTACTAC	0.122 ± 0.0036
GCGCAAAC	0.11 ± 0.026
ACCCACCA	0.178 ± 0.043
AGACATAG	0.0229 ± 0.087
GACGTGAC	0.0337 ± 0.019
ACGACGCT	-0.0201 ± 0.033
CGTGATCA	0.245 ± 0.036
ATGGTCAG	0.122 ± 0.043
TCCGGCAA	-0.207 ± 0.0021
CCTTGCCA	-0.0434 ± 0.087
CAAGAGCC	-0.0162 ± 0.036
CAATGTAC	0.00633 ± 0.095
ATTATAAA	0.263 ± 0.069
ATGTACTA	0.258 ± 0.061
CGACCATC	-0.0509 ± 0.089
AAGGTATG	0.149 ± 0.056
CGCAAATC	-0.0745 ± 0.17
TACATACA	0.211 ± 0.075
GCTATATA	0.149 ± 0.013

Sequence	PBM 8-mer E-score
ATTAGAAT	0.248 ± 0.033
AACAATTA	0.246 ± 0.078
ATGCGCAA	0.184 ± 0.017
AGACAGGG	-0.0986 ± 0.041
ATCTAGTC	-0.00402 ± 0.0038
GTGCGCAA	-0.0392 ± 0.038
CCATCATA	0.153 ± 0.082
ACTGATAT	0.0652 ± 0.073
CAAAGCGC	-0.0804 ± 0.097
CATATAGA	0.182 ± 0.038
ACACATGA	0.0699 ± 0.082
AACATAAT	0.285 ± 0.053
CGCGTGTC	0.139 ± 0.067
AGATATAC	0.146 ± 0.046
ATGCGATC	0.00891 ± 0.016
CGATATAA	0.24 ± 0.0019
ACGTGCAA	0.212 ± 0.029
ATATGGAG	0.127 ± 0.014
CTATCCCC	0.0647 ± 0.044
ATGACAAC	0.0122 ± 0.037
ACGAAAAG	0.0249 ± 0.0051
CACAAATC	0.052 ± 0.071
AATTGCCG	-0.00487 ± 0.03
CACACGTG	0.384 ± 0.019
GTTCTACA	0.0307 ± 0.072

Sequence	PBM 8-mer E-score
AGAAATCT	0.0669 ± 0.11
CCCCTGCG	-0.168 ± 0.0048
TATGATAA	0.0434 ± 0.066
ACATAAGT	0.132 ± 0.017
CAATTATA	0.176 ± 0.028
GCTAGTCA	0.103 ± 0.052
ATATTATA	0.268 ± 0.047
CAGAGGCC	-0.0446 ± 0.062
AGTCCTTC	-0.195 ± 0.04
ACAAACTA	0.115 ± 0.0062
ACCCCACG	0.0387 ± 0.033
AACGGTCC	-0.298 ± 0.1
GGCACTGA	-0.138 ± 0.064
CGAGTAAC	-0.108 ± 0.036
CGCACGCC	-0.0203 ± 0.1
GCATGCAC	0.216 ± 0.023
CAGTGGAG	0.0231 ± 0.066
ATAAGGAA	-0.0884 ± 0.043
AGACAATA	0.268 ± 0.026
AATATAGC	0.168 ± 0.047
ATAGGGGA	0.138 ± 0.033
AATAAAAG	0.25 ± 0.074
